One assay has as its system SERPINA7 (gene 6906). Kind of assay: CCTE_GLTED_hTBG: CCTE's human Thyroxine-binding Globulin (TBG) Inhibition Assay, Great Lakes Toxicology and Ecology Division (GLTED) Lab (AID 2284343).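 Note: active chemicals lower fluorescence versus DMSO baseline by displacing probe.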 An outline of the steps: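 Cell-free displacement of the fluorescent probe ANSA from human thyroxine-binding globulin after 2 h exposure. Read-out at ex 380/em 475 nm; DMSO baseline.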

Assay [1] is described as follows: TAMU_PeakParms_SingleDonor1434_Asystole: Texas A&M University (TAMU) 1.5-hr Human Induced Pluripotent Stem Cell (iPSC)-derived Cardiomyocytes Calcium (Ca+2) Flux Assay for Cardiotoxicity: Asystole (quiescence of beating) (AID 2284328). An outline of the steps:
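Donor 1434 iPSC-cardiomyocytes exposed 90 min at 37C, 5% CO2, to 0.2, 1, 10 and 100 uM in 0.5% DMSO. Ca2+ dye fluorescence gave average peak frequency; POD is EC95, a 95% beat-rate drop versus controls.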

The nature of assay [2]: VALA_TUBIPS_Antagonist_CellCount: Viability Assessment in the VALA Sciences human iPS-derived Endothelial Tubule Formation (TUBIPS) Antagonism Assay (AID 2284335).
Assay [3] can be described thus: VALA_MIGHUV1_ScratchOnly_WoundArea: VALA Sciences human Umbilical Vein Endothelial Cell Migration (MIGHUV) Assay, Area of Scratch Wound Inhibited Recovery (AID 2284336). An outline of the steps:
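Wound area remaining after 24 h recovery imaged by Hoechst nuclear fluorescence in scratched HUVEC cultures, chemicals added within 30 min of scratching across a 6-point series. Gain of signal fitted against 0.1% DMSO; cytochalasin D positive control.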

A short description of assay [4]: CCTE_Mundy_HCI_iCellGluta_NOG_NeuronCount: CCTE's Neurite Outgrowth Assay in iCellGluta cells for Neuron Count, Mundy Lab (AID 2284340).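 Note: cells fixed about 48 h after compound addition.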 An outline of the steps: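 Neuron count read by automated high-content imaging of Hoechst 33342 and betaIII-tubulin/Alexa Fluor-488 labelling in human iPSC glutamatergic neurons. Activity fitted relative to DMSO.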
Assay [5] is described as follows: CCTE_Mundy_HCI_iCellGluta_NOG_NeuriteCount: CCTE's Neurite Outgrowth Assay in iCellGluta cells for Neurite Count, Mundy Lab (AID 2284342).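 Note: chemical exposure about 48 hours starting 2 hours after plating.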
Assay [6] is described as follows: CCTE_Deisenroth_DEVTOX-GLR_legacy_CellCount: (Legacy) Viability Assessment in CCTE's DevTox GLR-Endo Assay, Deisenroth Lab (AID 2284331; active = hit-call score of the fitted dose curve at least 0.9, where 1 is the maximum; inactive = score below 0.9). The settings on record: actives raise or lower the signal. The gist of the method:
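Viability is taken from imaged nuclei counts in fixed RUES2-GLR cultures after 48 h of differentiation under two 24 h-spaced chemical exposures, 10 concentrations from 1 nM to 200 uM, gain or loss versus DMSO baseline.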

The test system of assay [7] is SRY-box transcription factor 17 (SOX17) Protein Expression, Deisenroth Lab, SOX17 (gene 64321). Nature of the assay: CCTE_Deisenroth_DEVTOX-GLR_legacy_Sox17: (Legacy) CCTE's DevTox GLR-Endo Assay Evaluation of SRY-box transcription factor 17 (SOX17) Protein Expression, Deisenroth Lab (AID 2284341; active = hit-call score of the fitted dose curve at least 0.9, where 1 is the maximum; inactive = score below 0.9). The settings on record: actives raise or lower the signal. The gist of the method: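 Endoderm-differentiation readout in RUES2-GLR human pluripotent cells at 48 h, concentrations spanning 1 nM - 200 uM. Sox17-positive cells divided by total cell count; gain or loss relative to DMSO solvent control, n=4 experimental replicates.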

Assay [8] relates to SRY-box transcription factor 2 (SOX2) Protein Expression, Deisenroth Lab, SOX2 (gene 6657). Nature of the assay: CCTE_Deisenroth_DEVTOX-GLR_legacy_Sox2: (Legacy) CCTE's DevTox GLR-Endo Assay Evaluation of SRY-box transcription factor 2 (SOX2) Protein Expression, Deisenroth Lab (AID 2284346; active = hit-call score of the fitted dose curve at least 0.9, where 1 is the maximum; inactive = score below 0.9). The gist of the method:
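Read-out: fraction of Sox2+ cells by high-content fluorescence imaging of fixed RUES2-GLR cells after 48 h differentiation with two 24 h-spaced exposures. Positivity cutoff 5x BMAD above endoderm control median; 0.2% DMSO median subtracted.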

Assay [9] in a line: IUF_NPC1_cytotoxicity_72hr: Cytotoxicity Assessment at 72 hours in the Leibniz Research Institute for Environmental Medicine (IUF) Neural Progenitor Cell Proliferation Assay (NPC1) (AID 2284332).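 Note: rising LDH signal means more cytotoxicity.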 An outline of the steps: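 Cytotoxicity by LDH membrane-integrity assay on medium supernatants, fluorescence via resazurin reduction, after 3-day single exposure of primary hNPC spheres at 37C, pH 7.2-7.6 with growth factors. Fitted upward against baseline.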

Values joined by “and” are separate entries in the source; they are usually repeats but may differ in a detail not shown here. Identical values can stand only once. Inconclusive results are not listed. Active and inactive are the calls of the source. Rule for the calls, unless noted: active = hit-call score of the fitted dose curve at least 0.9, where 1 is the maximum; inconclusive = response in the unintended direction; inactive = score below 0.9.

On to `Cc1ccccc1CO[C@@H]1C[C@@]2(C(C)C)CC[C@]1(C)O2`, for which the concentration at half-maximal activity (AC50) with SERPINA7 (gene 6906) is 22.9 µM (active).

For the compound `CC(C)(O)C(=O)Nc1ccc([N+](=O)[O-])c(C(F)(F)F)c1`, the AC50 in the assay on SERPINA7 (gene 6906) is 35.6 µM (active).

With `c1cc2ccc3cccc4ccc(c1)c2c34`, in [1], the result was inactive.

Turning to `Oc1ccc(C(c2ccc(O)cc2)(C(F)(F)F)C(F)(F)F)cc1`, the result in [2] and in assay [3] was inactive. For the same compound, the AC50 in the assay on SERPINA7 (gene 6906) was 17.1 µM (active).

With `COc1ccc(O)c(C(C)(C)C)c1`, the call in assay [4] and in assay [5] was inactive.

As to `CC1=C2C[C@H]3[C@@H](CC=C4C[C@@H](O)CC[C@@]43C)[C@@H]2CC[C@]12O[C@@H]1C[C@H](C)CN[C@H]1[C@H]2C`, the compound was called inactive in [6], in assay [7] and in assay [8].

`O=S(=O)(O)C(F)(F)C(F)(F)C(F)(F)C(F)(F)F`: the call (in assay [9]; in assay [4]; in assay [5]; with SERPINA7 (gene 6906)) was inactive.

As to `Cc1cc(-c2ccc(N)c(C)c2)ccc1N`, in the assay on SERPINA7 (gene 6906), the AC50 was 26.5 µM (active) and 35.2 µM (active).

Turning to `CCCCCCOC(=O)c1ccccc1C(=O)OCCCCCC`, the half-maximal activity concentration (AC50) with SERPINA7 (gene 6906) was 5.7 µM (active).

Take `CCOC(=O)C(O)(c1ccc(Cl)cc1)c1ccc(Cl)cc1`: the half-maximal activity concentration (AC50) with SERPINA7 (gene 6906) is 7.32 µM (active).

The values above are taken from PubChem BioAssay (EPA / NIEHS).
